Source: PubChem (several laboratories)
This is a sample that favours compounds with a hit; in the whole collection about 5% have one here.
CHT block: inhibitors of human choline transporter CHT. 310,000 tested, 0.86% active. High affinity choline transporter 1 (Homo sapiens), Q9GZV3. AID 488975, 2010. CHT-expressing cells, membrane potential dye, choline response; hits give low values. B-score at 10 µM;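 active = B-score over 3 SD under the library average, and starting fluorescence ratio not unusually high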;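 note: choline stimulus applied at its EC90 after an EC20 pre-addition; B-score computed on integrated fluorescence ratio after choline addition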
AI-2 QS modul: Vibrio harveyi AI-2 quorum sensing modulators, primary screen, JMH597 strain, luminescence/OD600 ratio | AID 2094, 2009 | Vibrio harveyi JMH597 AI-2 luminescence/OD600 ratio, 9 h; hits give low values; strain lacks LuxN and CqsS sensors; 0 = neutral-control median | activity change, % at 7.5 µM | 300,000 tested, 0.4% active; in the data active = activity change below about -75%, passing the limit was not always enough; inconclusive = no clear call, values can overlap the other calls;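 note: luminescence divided by OD600 gain over 9 h not by final OD600 alone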
CHT PAM: CHT positive allosteric modulators, primary screen, cell-based, membrane potential dye, choline EC20; AID 488977, 2010; High affinity choline transporter 1 (Homo sapiens), Q9GZV3; B-score at 10 µM; 310,000 tested, 0.49% active; CHT-expressing cells; hits give high values; LV-AA mutant CHT in HEK293 cells;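 active = initial fluorescence not abnormally high and integrated response B-score, plate-corrected, over 3 SD above library mean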
ALR H2O2 inh: inhibitors of human ALR sulfhydryl oxidase, primary screen, biochemical, H2O2 detection, HRP-luminol luminescence, single point. FAD-linked sulfhydryl oxidase ALR (Homo sapiens), P55789. AID 485317, 2010. purified ALR, DTT oxidation. 290,000 tested, 3.8% active. inhibition, % (no concentration beside the values);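 active = mean replicate inhibition above about 79%, with every replicate also reaching it, limit read from the data; inconclusive = only one of the two criteria met; inactive = mean below limit and not every replicate reaching it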
PREPL inh: PREPL enzyme inhibitors, primary screen, biochemical, fluorescence polarization. recombinant PREPL, fluorescence polarization activity-based probe. inhibition, % at 5.96 µM. 320,000 tested, 0.68% active. AID 2751, 2010; in the data active = inhibition above about 43%;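 note: 0% = enzyme with DMSO and 100% = wells lacking enzyme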
Target sequence (Q4J6C6 whole entry, looked up): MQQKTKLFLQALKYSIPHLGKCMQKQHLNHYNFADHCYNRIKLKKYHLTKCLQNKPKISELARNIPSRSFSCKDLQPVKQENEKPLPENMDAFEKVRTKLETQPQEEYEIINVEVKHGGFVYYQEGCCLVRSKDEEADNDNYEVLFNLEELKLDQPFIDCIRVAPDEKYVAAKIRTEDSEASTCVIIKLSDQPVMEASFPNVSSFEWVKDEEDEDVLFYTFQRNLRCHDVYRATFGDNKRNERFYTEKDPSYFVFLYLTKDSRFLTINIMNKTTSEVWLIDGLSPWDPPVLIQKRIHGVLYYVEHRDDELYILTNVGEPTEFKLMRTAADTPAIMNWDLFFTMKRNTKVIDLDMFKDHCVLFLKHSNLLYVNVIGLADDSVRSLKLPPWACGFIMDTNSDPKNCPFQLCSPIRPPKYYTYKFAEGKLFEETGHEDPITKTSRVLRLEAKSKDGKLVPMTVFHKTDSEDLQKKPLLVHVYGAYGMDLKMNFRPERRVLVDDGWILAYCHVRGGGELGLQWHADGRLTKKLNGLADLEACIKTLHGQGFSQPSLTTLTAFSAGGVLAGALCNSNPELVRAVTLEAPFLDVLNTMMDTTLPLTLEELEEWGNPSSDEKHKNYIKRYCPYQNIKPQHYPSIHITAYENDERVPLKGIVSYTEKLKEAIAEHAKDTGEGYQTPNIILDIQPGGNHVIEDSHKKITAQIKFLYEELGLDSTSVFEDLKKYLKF
CHT act confirm: CHT activators, confirmation, cell-based, membrane potential dye, duplicate | shares compounds with CHT PAM | CHT-expressing cells, membrane potential dye fluorescence (FDSS); % of choline EC20–EC90 response window; HEK293 expressing CHT LV-AA mutant; choline added at its EC20 | activation, % at 10 µM | 2,500 tested, 91% active;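 active = primary screen active, with duplicate mean activation above negative control mean plus 3 SD, cut at about 11% in these data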
HEK293 MP dye: membrane potential response in parental HEK293 cells, counter-screen for CHT activator project, cell-based, membrane potential dye; 2,500 tested, 62% active; ratio readout change at 10 µM, hits read low; shares compounds with CHT PAM; membrane potential dye fluorescence (FDSS); measured after EC20 choline addition;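 active = duplicate-averaged ratio beyond 3 SD from buffer wells, up or down, though filed actives are nearly all decreases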
* hit, by the source's call; i = inactive; u = inconclusive; x = not tested or not shown; ! = not confirmed by another sample.

SMILES	CHT block	AI-2 QS modul	CHT PAM	ALR H2O2 inh	PREPL inh	CHT act confirm	HEK293 MP dye
O=C(O)C1(S(=O)(=O)c2ccc(Cl)cc2)CCC1	i	x	i	-3	9	x	x
O=C(NCCC1CCCCN1S(=O)(=O)c1ccccc1)C(=O)NC1CC1 (stereo unspecified)	i	11	i	-1	-9	x	x
CCOC(=O)CNc1c(-c2ccc(O)cc2)nc2ccccn12	i	6	i	u	3	56*	-44*
CN1CCN(c2nc(-c3ccccn3)nc3ccccc23)CC1	i	9	9.1*	-2	11	55*	-94*
CCOC(=O)N1CCC(n2c(SCC(=O)NCCc3ccc(S(N)(=O)=O)cc3)nc3ccccc3c2=O)CC1	i	21	15*	19	0	35*	-21*
Cc1ccc(SC(C)C(=O)Nc2ccccc2-c2ccccc2)cc1 (stereo unspecified)	i	5	i	-21	2	7	i
O=[N+]([O-])c1ccc(C[n+]2cccc3c4ccccc4ccc32)cc1	i	6	10*	-26	25	75*	-75*
CCOc1ccc(/C=N/Nc2nc(N3CCCC3)nc(N3CCCC3)n2)cc1OC	i	14	i	-26	14	x	x
O=C(NCc1ccc(Cl)cc1)C(=O)N/N=C/c1ccc(Br)cc1	i	15	i	-3	-1	x	x
CCN(CC)CCC(=O)N1c2ccccc2Sc2ccc(Cl)cc21	i	23	i	64	-46	x	x
COc1ccc(N2CCN(C(CNC(=O)COc3ccccc3)c3ccco3)CC2)cc1 (stereo unspecified)	i	-10	7.1*	89*	-18	11*	i
Cc1cccc(NC(=O)C2=C(O)c3ccccc3N(C)S2(=O)=O)c1	i	5	i	x	-6	-2	-28*
CCOC(=O)C[C@H]1c2cc(C(F)(F)F)ccc2S(=O)(=O)N1C(C)C	i	13	i	x	5	x	x
COc1ccc(N(C(=O)c2snc(C(N)=O)c2N)C(C(=O)NCC2CCCO2)c2ccc3ncccc3c2)cc1OC (stereo unspecified)	i	24	i	-21	1	x	x
N#Cc1ccc(-c2cn(-c3ccccc3)c3[n+]2CCCS3)cc1	i	7	10*	-15	2	62*	-65*
COCCNc1nnc(SCC(=O)Nc2nnc(-c3ccccc3)o2)s1	i	24	6.6*	-12	-6	4	i
Cc1[nH]c(=O)c(C#N)c(C)c1CCC(=O)Nc1cc(S(C)(=O)=O)ccc1Cl	i	3	i	-4	17	x	x
CN1CCN(c2nc3ccccn3c(=O)c2C=O)CC1	i	15	6.3*	-10	-9	48*	-45*
COc1ccccc1C(=O)Nc1ccnn1C1CCN(C/C=C/c2ccc(F)cc2)CC1	i	9	i	6	-20	7	i
CCn1c(SCC(=O)Nc2ccc(OC)cc2)nc2c(c1=O)SCC2	i	18	i	45	7	x	x
CCCN(CCC)CCNC(=O)c1cc2c(-c3ccc(Cl)cc3)nn(C)c2s1	i	0	i	-10	-83	x	x
C=CCn1cc(C(=O)OCC)c(=O)c2ccc(F)cc21	i	11	i	-1	1	37*	-43*
Cc1cc(=O)n2[nH]c(-c3ccc(F)cc3)cc2n1	i	20	i	-5	0	42*	-31*
CN(C)c1ccc(/C=N/NC(=O)C(=O)/C=C2\NC3(CCCC3)Cc3ccccc32)cc1	i	35	6.7*	-1	13	0	i
COC1=C(Nc2ccc(OC)cc2)C(=O)c2ccccc2C1=O	i	2	6.5*	26	18	12*	-65*
SMILES	CHT block	AI-2 QS modul	CHT PAM	ALR H2O2 inh	PREPL inh	CHT act confirm	HEK293 MP dye
CCN(CC)CCCNC(=O)c1cn(C)c2ccc(S(=O)(=O)N(C)C)cc2c1=O	i	24	6.4*	-6	-5	55*	-35*
COc1ccc2occ(C(=O)c3coc4ccc(O)c(CN(C)C)c34)c2c1	i	5	7.6*	3	35	32*	-36*
COCCCN1C(=O)C(=O)/C(=C(/O)c2ccc(S(=O)(=O)N3CCCCC3)cc2)C1c1ccc(O)cc1 (stereo unspecified)	i	2	i	-23	21	x	x
COC(=O)c1ccc(NC(=O)CSc2n[nH]c(-c3ccncc3)n2)cc1	i	21	i	0	-7	x	x
O=C(CSc1nnnn1-c1ccccc1)Nc1ccc(N2CCOCC2)cc1	i	13	i	8	4	x	x
COc1ccc2c(c1)c(C(=O)CN1CCC(C(N)=O)CC1)c(C)n2C	i	11	6.3*	-4	35	65*	-51*
CN(CCOc1ccccc1)CC(=O)Nc1ccc(Cl)c(S(=O)(=O)N(C)C)c1	i	46	7*	-6	4	5	i
CC(C)(C)N(NC(=O)c1ccccc1)C(=O)c1cccc(C(=O)N(NC(=O)c2ccccc2)C(C)(C)C)c1	i	0	8.5*	-13	0	35*	i
CCN(CC)CCCNc1nc(CN2CCOCC2)nc2sc3c(c12)CCC3	i	20	7.7*	-2	6	59*	-57*
CS(=O)(=O)c1cc([N+](=O)[O-])c(Sc2nc3ccccc3[nH]2)c([N+](=O)[O-])c1	i	1	i	-26	28	x	x
Cc1cccc(CN2[C@@H](CC(C)C)COCCS2(=O)=O)c1	i	-1	i	-1	5	x	x
CCN(CC)Cc1cc(Nc2ccnc3cc(Cl)ccc23)ccc1O	i	4	7.5*!	35	23	48*	-52*
COc1ccc(C(CCNC(C)c2ccccc2)c2ccc(F)cc2)cc1 (stereo unspecified)	i	27	i	-42	-7	44*	i
O=C(OCC(=O)N1N=C(c2ccc(Cl)cc2)CC1c1ccco1)c1cncc(Br)c1 (stereo unspecified)	x	x	x	-2	-22	x	x
O=C(c1cc([N+](=O)[O-])ccc1N1CCOCC1)N1CCN(c2ccccc2)CC1	i	18	12*	13	17	48*	i
O=C1CC(NS(=O)(=O)c2ccc([N+](=O)[O-])cc2)CN1c1ccc(Cl)cc1 (stereo unspecified)	i	35	i	-15	14	x	x
O=C(CCCCn1c(=O)c2ccccc2n(Cc2ccccc2)c1=O)NC1CCN(Cc2ccccc2)CC1	i	7	i	-3	9	35*	-29*
CC(=O)N=c1c(C#N)cc2c(=O)n3cccc(C)c3nc2n1CCCOC(C)C	i	61	i	-4	-21	44*	-45*
